Measurements as given in the OligoGym collection.

Biological target: OSBPL11
Experiment: pooled miR-30 sensor sort-seq; sequence = guide strand
Settings: shRNA
Also: reference of the scale not given here.

Sequence | sensor-assay potency score (higher = more potent)
TTTACCACTTTGGTCTTGCTGC | -0.424
TTACACACATCTTCCTCTCTGT | 0.858
TTAAGTCTCTTTGTTGTCCTTC | 0.3
TAAATTAGTTCTTTTGCTCAGT | -0.186
TATCTGAAGTCTGCTAACCCAG | -1.27
TATACTTCATTAAATAGCCATA | -1.62
TTTACTTCAGCTGTAACCCGAT | 0.406
AATAGCTTCAGTATGATGCTGT | 0.478

Biological target: OSBPL2
Experiment: as above
Settings: shRNA

Sequence | sensor-assay potency score (higher = more potent)
TAAATCTGAATCCTAAATCTTC | -0.577
TTGAAGGCGATTGGCATCGTGA | -0.348
TTCAGGATGGTCCACACGCTGA | -1.77
TTTGTTTTTGTCTTGAATGTGT | 0.222
TTTTGTCTTGAATGTGTCCTTC | 0.333
TTTAAAATCTCCACTGTCCCAT | -0.254
TTAATTAGAATTACATCCTTGA | 1.08
TTCTCTCTGCTTCTCCTCCAGC | -1
TCTAAGTCAATCATTCCCGTGA | 0.725
TTGAATGTGTCCTTCCACCTTG | -0.0307
TAGAATTACATCCTTGATCAGG | -0.471
TTTTTGTCTTGAATGTGTCCTT | 0.356

Biological target: OSBPL3
Experiment: as above
Settings: shRNA

Sequence | sensor-assay potency score (higher = more potent)
TTCTTTACAGACATCACTGAGA | 0.168
TTCTTCTCCGGGACTTCGCTTC | 0.0582
TTGGAGATAACAGAACTTCCTG | 0.0622
TATAGTATTGCTCGTAGCCTTT | -1.22
TCTACTTTCATTAGAAAGCTGA | -0.307
TGAAGCTATAGTATTGCTCGTA | -0.222
TTGCTCTCCATACACAGGCAGA | -1.4
TAGAAGAATCTCTTATGCCAGC | -0.865
TTCATCTCTGGAGTTTTCGGAT | -0.271
TAAATCGAGTGTCAGTAGGTGG | -1.06
TACATTCATATAAACAATCAGG | -0.979
TTCTTGATGACAATCTCTCCAT | -0.313

Biological target: OSR1
Experiment: as above
Settings: shRNA

Sequence | sensor-assay potency score (higher = more potent)
AATATATCTGTGGTCTCGCAGG | -1.37
TATATCTGTGGTCTCGCAGGTG | 0.107
TTCTTTTCTGGAGACAGCTTGG | -0.688
ATATCTGTGGTCTCGCAGGTGG | -0.964
TTGGAGTGAATATATCTGTGGT | 0.0172
TTTCCCACACTCTTGACACTTG | -0.209
TAGGACTTGGTGAAGTGGCGGC | 0.00529
TAGGTTGTAGGACTTGGTGAAG | -1.09
